Measurements: PubChem BioAssay (NCATS)
Inconclusive results are not listed. The source made the active and inactive calls. Calls come from the whole dose curve; as a rule, active = well fitted cell-killing curve with a large enough effect; inconclusive = small, poorly fitted or top-dose-only effect; inactive = no such curve, though single readings can be large or run the other way.
Potency is the fitted concentration of half-maximal effect.

Test: qHTS of pediatric cancer cell lines to identify multiple opportunities for drug repurposing: Primary screen for OHS-50 cells (AID 1347103); note: nearly all actives have a fitted effect of over 40% in size
Details: OHS-50 osteosarcoma viability, CellTiter-Glo luminescence, 48 h; series mostly up to 57.3 µM
Text: Drug repurposing or repositioning has been offered as a strategy for drug development in oncology programs. This approach has special potential for childhood cancers and other rare or orphan diseases, where the expected return on new drug development has been a disincentive to pharmaceuticals.
In this project we exploit the poly-pharmacology of drugs to discover new indications via phenotypic screening of a panel of 19 well-characterized cell lines derived from solid tumors seen in children and adolescents. The goal is to identify approved drugs with previously unrecognized anticancer properties that has the potential to reveal new mechanisms and biological processes involved in carcinogenesis or drug resistance. We employed a titration-based paradigm (quantitative high-throughput screening or qHTS), where all compounds were tested at multiple concentrations for their effect on cell viability. Concentration-response curves (CRCs) were derived directly from the primary screen, and both potency and efficacy values were used to identify compounds with robust bioactivity profiles. We screened the NIH Chemical Genomics Center (NCGC) Pharmaceutical Collection (NPC) and Mechanism Interrogation Plate (MIPE) small molecule collections of approved and investigational compounds against these cell lines; and measured metabolically active cells after 48 hours of compound treatment as a proxy for cell viability.
Assay Submitter: Nathalia J. Martinez, National Center for Advancing Translational Sciences, National Institutes of Health, Rockville, MD, USA; email: natalia.martinez@nih.gov
[1] Shen, M et al. Quantitative high-throughput phenotypic screening of pediatric cancer cell lines identifies multiple opportunities for drug repurposing. Oncotarget 2017 Dec 19;9(4):4758-4772. PMID 29435139.
The cells were obtained from University of North Carolina (UNC), Pediatric Preclinical Testing Program (PPT), and Coriell Institute (CI).
qHTS cell viability assay:
Cells were assayed in growth media at a density of 500-1,000 cells/well. Five microliters of cells were dispensed into 1,536-well, white, solid-bottom, TC-treated plates (Greiner Bio One) using a multidrop dispenser and incubated at 37 degrees C, 5% CO2, under a humidified atmosphere for 5 hours. Twenty-three nanoliters of compounds and controls (neutral control DMSO or positive control bortezomib at final concentration of 2.3 µM) were subsequently transferred by Kalypsys pintool. For primary screens, the MIPE collection was tested at 11-point dilutions (final concentrations range from 0.78 nM to 46 µM) and the NPC collection at 8-point dilutions (final concentrations range from 0.59 nM to 46 µM). Compounds tested in follow-up screens were assayed at 11-point dilutions. Cells were incubated for 48 hours, followed by addition of 3 µL of CellTiter-Glo (Promega). After a 15 min incubation at room temperature, samples were analyzed for luminescence intensity using a ViewLux High-throughput CCD imager equipped with clear filters.
For `NCC1CCC(C(=O)O)CC1` (stereo not given), the Potency was “inactive”.
In the case of `O=C1CCCC(=O)C1C(=O)c1ccc(C(F)(F)F)cc1[N+](=O)[O-]`, the Potency is reported as “inactive”.
For `CC1(COc2ccc3c(c2)ncn3-c2ccc3cccc(N4CCC(N)CC4)c3n2)COC1`, the Potency was 13.7 µM (active).
In the case of `CNC(=O)c1ccc2c(C(=Nc3cccc(CN(C)C)c3)c3ccccc3)c(O)[nH]c2c1`, the Potency is reported as 13.7 µM (active).
For `Cc1ccc2c(=O)c3cccc(CC(=O)O)c3oc2c1C`, the Potency was “inactive”.
In the case of `CCCCC[C@H](O)C=C[C@H]1[C@H](O)CC(=O)[C@H]1CCCCCCC(=O)O`, the Potency is reported as “inactive”.
In the case of `C=C1[C@H](n2cnc3c(=O)[nH]c(N)nc32)C[C@H](O)[C@H]1CO`, the Potency is reported as 8.63 µM (active).
For `CC(C)c1c(C(=O)Nc2ccccc2)c(-c2ccccc2)c(-c2ccc(F)cc2)n1CC[C@H](O)C[C@@H](O)CC(=O)O`, the Potency was 19.3 µM (active).
For `O=C(c1ccc(F)c(F)c1Nc1ccc(I)cc1F)N1CC(O)([C@H]2CCCCN2)C1`, the Potency was 1.09 µM (active).
In the case of `CCCCC[C@H](O)C=C[C@H]1[C@H](O)CC(=O)[C@H]1CC=CCCCC(=O)O`, the Potency is reported as “inactive”.
For `C[C@@H]1[C@H](O)[C@@H](C)C=CC=CC=CC=CC=CC=CC=C[C@H](O[C@@H]2O[C@H](C)[C@H](O)[C@H](N)[C@@H]2O)C[C@@H]2O[C@](O)(C[C@@H](O)C[C@@H](O)[C@H](O)CC[C@@H](O)C[C@@H](O)CC(=O)O[C@H]1C)C[C@H](O)[C@@H]2C(=O)O`, the Potency was “inactive”.
For `O=C(O)c1ccc(O)c2ncc(N3CCOCC3)cc12`, the Potency was 24.3 µM (active).
With `COc1cc2nc(-c3cc(F)ccc3O)nc(N[C@@H]3CNC[C@@H]3C(C)(C)O)c2cc1OC` the Potency was 10.9 µM (active).
For `COc1cccc(OC)c1-c1cc(C(=O)NC2(C(=O)O)C3CC4CC(C3)CC2C4)nn1-c1ccnc2cc(Cl)ccc12` (stereo not given), the Potency was “inactive”.
With `CC[C@]1(O)C[C@H]2CN(CCC3=c4ccccc4=N[C]3[C@@](C(=O)OC)(c3cc4c(cc3OC)N(C)[C@H]3[C@@](O)(C(N)=O)[C@H](O)[C@]5(CC)C=CCN6CC[C@]43[C@@H]65)C2)C1` the Potency was 0.0685 µM (active).
In the case of `COc1ccc(-c2ccc3ncc4c(c3c2)n(-c2ccc(N3CCNCC3)c(C(F)(F)F)c2)c(=O)n4C)cn1`, the Potency is reported as 0.0054 µM (active).
For `CN(C)CCN(C)C(=O)c1ccc(NC(=O)Nc2ccc(-c3nc(N4CCOCC4)c4ccn(CC(F)(F)F)c4n3)cc2)cc1`, the Potency was 0.0432 µM (active).
With `CNC(=O)c1c(-c2ccc(F)cc2)oc2cc(N(CCO)S(C)(=O)=O)c(C3CC3)cc12` the Potency was 27.3 µM (active).
In the case of `Cc1cnc(Nc2cccc(CN3CCOCC3)c2)nc1Nc1cccc(S(=O)(=O)NC(C)(C)C)c1`, the Potency is reported as 3.43 µM (active).
For `COc1cc2nccc(Oc3ccc(NC(=O)Nc4cc(C)on4)c(Cl)c3)c2cc1OC`, the Potency was 19.3 µM (active).
In the case of `C=CC(=O)Nc1cccc(Sc2nc(Nc3ccc(N4CCN(C)CC4)cc3)ncc2Cl)c1`, the Potency is reported as 27.3 µM (active).
With `CC(C)(OCc1nn(Cc2ccccc2)c2ccccc12)C(=O)O` the Potency was “inactive”.
In the case of `COc1ccc2ccc(=O)oc2c1CC=C(C)C`, the Potency is reported as 24.3 µM (active).
In the case of `O=C(c1ccc(C=Cc2n[nH]c3ccccc23)cc1)N1CCNCC1`, the Potency is reported as 2.17 µM (active).
With `O=C1C(c2c(O)[nH]c3ccccc23)=Nc2ccccc21` the Potency was “inactive”.
With `OC[C@H]1O[C@@H](OCCc2ccc(O)cc2)[C@H](O)[C@@H](O)[C@H]1O` the Potency was “inactive”.
For `CCCC1OC2C[C@@H]3[C@H]4CCC5=CC(=O)C=C[C@]5(C)[C@H]4C(O)C[C@]3(C)[C@]2(C(=O)CO)O1` (stereo not given in full), the Potency was “inactive”.
In the case of `CCOC(=O)N1CCN([N+]([O-])=NOc2cc(ON=[N+]([O-])N3CCN(C(=O)OCC)CC3)c([N+](=O)[O-])cc2[N+](=O)[O-])CC1`, the Potency is reported as “inactive”.
In the case of `O=C(Nc1ncc(SCCN2CCCC2)s1)[C@]1(c2ccc(S(=O)(=O)C3CC3)cc2)C[C@@H]1C1CCCCC1`, the Potency is reported as 24.3 µM (active).
In the case of `CN1CCN(c2ncc(-c3cc(Cl)cc(Cl)c3Cl)c(N)n2)CC1`, the Potency is reported as 3.85 µM (active).
For `Cc1cccc(-c2[nH]c(C(C)(C)C)nc2-c2ccc3c(c2)OCO3)n1`, the Potency was 2.73 µM (active).
With `CN1C(=O)C(Cc2c[nH]c3ccccc23)NC1=S` (stereo not given) the Potency was “inactive”.
For `CN(C)c1nc(Cc2ccc(NC(=O)c3ccc(C(F)(F)F)cc3)cc2)nc(N(C)C)c1CC(=O)O`, the Potency was “inactive”.
With `Cc1cccc(Nc2nc(N[C@@H]3CCCC[C@H]3N)ncc2C(N)=O)c1` the Potency was 7.69 µM (active).
For `Cc1nn(Cc2ccccc2Cl)c(C)c1CN(C)CC(O)COc1ccc(Cl)cc1` (stereo not given), the Potency was 24.3 µM (active).
With `N[C@@H](CC(=O)N1CCn2c(nnc2C(F)(F)F)C1)Cc1cc(F)c(F)cc1F` the Potency was “inactive”.
For `O=C(NCCCCN1CCOCC1)c1cc2ccccc2o1`, the Potency was “inactive”.
For `C[C@@H](O[C@H]1OCCN(Cc2n[nH]c(=O)[nH]2)[C@@H]1c1ccc(F)cc1)c1cc(C(F)(F)F)cc(C(F)(F)F)c1`, the Potency was 30.6 µM (active).
For `CCC(c1ccc(O)cc1)C(CC)c1ccc(O)cc1` (stereo not given), the Potency was 27.3 µM (active).
In the case of `COc1cc([C@H]2Oc3cc([C@H]4Oc5cc(O)cc(O)c5C(=O)[C@H]4O)ccc3O[C@H]2CO)ccc1O`, the Potency is reported as “inactive”.
